The full list was thinned out, with hits kept by preference.
GIRK2 act – activators of NPY4-receptor-primed GIRK2 channels, summary, cell-based, HEK293, thallium flux. activation (% efficacy), % for hits at 37.5 µM. HEK293 GIRK2/NPY4 cells, thallium flux fluorescence. 34,000 tested, under 10 active;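 active = primary screen hit, no activity in plain HEK293 cells, and in GIRK2-only cells above 5% efficacy rising with concentration; inactive = the rest, including fluorescent compounds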;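 also: efficacy is normalized control-subtracted fluorescence 15 s after thallium addition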
Target sequence (P48051 whole entry, looked up): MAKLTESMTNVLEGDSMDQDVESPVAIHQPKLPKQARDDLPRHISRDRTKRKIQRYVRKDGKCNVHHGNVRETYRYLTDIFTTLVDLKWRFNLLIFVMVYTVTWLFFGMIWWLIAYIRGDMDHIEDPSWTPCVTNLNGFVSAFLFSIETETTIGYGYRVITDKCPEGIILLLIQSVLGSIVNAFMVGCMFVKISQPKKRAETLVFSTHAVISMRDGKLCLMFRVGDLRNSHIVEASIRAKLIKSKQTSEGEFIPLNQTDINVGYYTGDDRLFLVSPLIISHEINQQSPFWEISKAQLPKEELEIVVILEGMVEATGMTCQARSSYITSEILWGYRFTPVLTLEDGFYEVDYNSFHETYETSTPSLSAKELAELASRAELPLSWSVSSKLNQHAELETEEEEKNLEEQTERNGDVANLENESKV
GluA2 TARP mod – modulators of GluA2-stargazin AMPA receptor complexes, primary screen, cell-based, membrane potential dye; Voltage-dependent calcium channel gamma-2 subunit (Mus musculus) + Glutamate receptor 2 …; HEK293 GluA2+stargazin, membrane potential dye (FDSS), glutamate EC50; hits were called plate by plate, in both directions; calls only at 30 µM; 40,000 tested, 3.5% active; AID 1259245, 2017;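 active = any of four per-well response measures lying three or more SD from its plate-wide compound average, in either direction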
* = called active by the depositor.

Screening COc1ccc(C(=O)Nc2nnc(-c3cc4cccc(OC)c4o3)o2)cc1OC returned GluA2 TARP mod active.
COCCNC(=O)NCC1(c2cccs2)CC1 was read as GIRK2 act inactive and GluA2 TARP mod active.
`COc1cccc(COc2coc(C(=O)Nc3ccc(C)c(F)c3)cc2=O)c1` gave GIRK2 act inactive and GluA2 TARP mod inactive.
CCCC(CCC)C(=O)N1CCN(c2nccn2C)CC1 was read as GIRK2 act inactive.
Screening CCOc1ccccc1NC(=O)Cn1c(C)cc(C)c(-c2nc(-c3ccc(Cl)cc3)no2)c1=O returned GluA2 TARP mod active.
For Cc1ccc([N+](=O)[O-])cc1NC(=O)c1ccc(C(C)(C)C)cc1 the results were GIRK2 act inactive and GluA2 TARP mod active.
Screening CC(C)CCN1C(=O)C(C)(C)COc2ccc(NC(=O)COc3ccc(Cl)cc3)cc21 returned GluA2 TARP mod inactive.
COc1ccccc1CNC(=O)C(=O)NCCC1CCCCN1S(=O)(=O)c1ccc(F)cc1 (configuration not stated) was read as GluA2 TARP mod inactive.
COc1ccc(OC)c(NC(=O)NCCNc2nc(C)cc(N3CCCCC3)n2)c1 was read as GIRK2 act inactive and GluA2 TARP mod inactive.
Screening COc1ccccc1C(=O)Nc1nnc(-c2ccc(Br)s2)o1 returned GIRK2 act inactive.
`Cn1nc2c3c(cccc3c1=O)-c1ccccc1-2` gave GluA2 TARP mod active.
O=C(NCC1(c2cccs2)CCCC1)c1cccs1 was read as GIRK2 act inactive.
For CCn1c(SCC(=O)N2CCN(C(c3ccccc3)c3ccccc3)CC2)nc2ccccc2c1=O the results were GluA2 TARP mod active.
COc1ccc(-c2ccc(C)c(NC(=O)Cc3ccc(OC)c(OC)c3)c2)nn1 was read as GIRK2 act inactive and GluA2 TARP mod inactive.
For CCC(C)NC(=O)c1cc2cc(Br)cc(OC)c2oc1=O (configuration not stated) the results were GIRK2 act inactive and GluA2 TARP mod inactive.
For COc1ccc(NC(=O)CSc2nc3ccccc3nc2N2CCOCC2)cc1 the results were GIRK2 act inactive and GluA2 TARP mod inactive.
`CN(C)C(=O)Cc1ccc(NC(=O)Cc2ccc(Cl)cc2)cc1` gave GIRK2 act inactive and GluA2 TARP mod inactive.
Screening CC(C)(C)NC(=O)N1CCC(CNC(=O)c2cc(-c3ccccc3)on2)CC1 returned GIRK2 act inactive and GluA2 TARP mod inactive.
Screening COc1ccc(S(=O)(=O)NCC(c2ccsc2)N(C)C)cc1Cl (configuration not stated) returned GIRK2 act inactive and GluA2 TARP mod inactive.
COc1ccc(CNC(=O)C(=O)Nc2ccc(NC(C)=O)cc2)cc1 was read as GIRK2 act inactive and GluA2 TARP mod inactive.
CC1=C(C(=O)Nc2cc(C(F)(F)F)ccc2Cl)C(c2ccc(C)cc2)C2=C(CCCC2=O)N1 (configuration not stated) was read as GluA2 TARP mod active.
CN(C1CC1)S(=O)(=O)c1ccc(C(=O)Nc2ccc3c(c2)OCO3)cc1 was read as GIRK2 act inactive and GluA2 TARP mod active.
O=C(NCc1cccnc1)N1CCOCC1 was read as GluA2 TARP mod inactive.
For COc1cc(OC)cc(C(=O)NCC2(O)CCc3ccccc32)c1 (configuration not stated) the results were GIRK2 act inactive.
Screening Cc1c(C)c(C)c(S(=O)(=O)NCCC(O)c2ccco2)c(C)c1C (configuration not stated) returned GIRK2 act inactive and GluA2 TARP mod active.
CCCCC(=O)Nc1nnc(-c2cc(C)n(C)n2)o1 was read as GIRK2 act inactive and GluA2 TARP mod inactive.
For O=C(NCC(c1cccc2ccccc12)N1CCCC1)c1ccc2c(c1)OCO2 (configuration not stated) the results were GIRK2 act inactive and GluA2 TARP mod inactive.
For CC(O)(CNC(=O)COc1ccc2ccccc2c1)c1ccccc1 (configuration not stated) the results were GIRK2 act inactive and GluA2 TARP mod inactive.
`COc1ccc2nc(-c3cccc(NC(=O)c4c(F)cccc4F)c3)cn2n1` gave GIRK2 act inactive and GluA2 TARP mod inactive.
Screening COc1ccc(-c2csc(NC(=O)c3ccc(SC(C)C)cc3)n2)c(OC)c1 returned GluA2 TARP mod active.
`CCOC(=O)c1ccccc1NC(=O)Cn1cc(-c2ccccc2)c2ncn(CCOC)c(=O)c21` gave GIRK2 act inactive and GluA2 TARP mod active.
`CC1CC(C)CN(S(=O)(=O)c2c(F)cccc2F)C1` (configuration not stated) gave GluA2 TARP mod active.
O=C(NCc1ccccc1)N1CCN(Cc2nc(-c3cccs3)cs2)CC1 was read as GIRK2 act inactive and GluA2 TARP mod inactive.
Cc1cc(C)c(S(=O)(=O)N2CCN(c3c(C)cccc3C)CC2)c(C)c1 was read as GluA2 TARP mod inactive.
For Cn1c(=O)c2cc(C(=O)Nc3cccc(S(N)(=O)=O)c3)sc2n(C)c1=O the results were GIRK2 act inactive and GluA2 TARP mod active.
CS(=O)(=O)c1ccc(CC(=O)Nc2sc3c(c2C#N)CCCC3)cc1 was read as GluA2 TARP mod inactive.
`Cc1sc(NC(=O)c2ccc(S(=O)(=O)C(C)C)cc2)c(C#N)c1C` gave GIRK2 act inactive and GluA2 TARP mod inactive.
For COc1ccc(-c2cc(OCC(=O)Nc3ccc(OC)cc3OC)c3ccccc3n2)cc1 the results were GIRK2 act inactive and GluA2 TARP mod inactive.
Screening O=C(Nc1ccccc1[N+](=O)[O-])C1CCCN(c2ccc(-c3ccccc3)nn2)C1 (configuration not stated) returned GIRK2 act inactive and GluA2 TARP mod active.
Screening Cc1ccc(C(=O)Nc2ccc(Nc3nc(C)cc(N4CCCCC4)n3)cc2)cc1 returned GluA2 TARP mod active.
`Cc1ncc(Br)c(C(=O)O)n1` gave GIRK2 act inactive and GluA2 TARP mod inactive.
For O=C(O)CCN1CCN(Cc2ccccc2)CC1 the results were GIRK2 act inactive and GluA2 TARP mod inactive.
Screening CCC(=O)Nn1cnc2c(cnn2C(C)(C)C)c1=O returned GluA2 TARP mod inactive.
CCCCS(=O)(=O)N1CCN(c2ccc(-n3nc(C)c(C)c3C)nn2)CC1 was read as GIRK2 act inactive and GluA2 TARP mod inactive.
`COC(=O)CN1N=C(c2ccccc2)Cn2c1nc1c2c(=O)n(CC(=O)OC)c(=O)n1C` gave GluA2 TARP mod inactive.
Screening COc1ccc(S(=O)(=O)NCc2nnnn2-c2ccc(F)c(F)c2)cc1 returned GluA2 TARP mod inactive.
Screening O=C(CCCS(=O)(=O)c1ccc(Cl)cc1)Nc1ccccc1-c1nc2ccccc2[nH]1 returned GluA2 TARP mod inactive.
`CCSc1nn(CC(=O)Nc2cccc(SC)c2)c(N)c1S(=O)(=O)c1ccc(C)cc1` gave GluA2 TARP mod inactive.

From PubChem BioAssay
